Source: PubChem (National Center for Advancing Translational Sciences (NCATS))
Compounds with a hit are over-represented: about 19% of the library has one in this group of screens.
HT1080 IDH1KD tx = HT-1080 IDH1 knockdown cell toxicity (counter line); actives 2% (n = 360,000); HT-1080 IDH1 knockdown viability, ATP luminescence, 48 h; Potency, µM (series often up to 46.1 µM), for inactives: at the highest dose activity, negative = toxicity, usual class: cytotoxic;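 further: potency means the concentration at half of the fitted maximal effect; 0% = DMSO wells and -100% = cell-free medium wells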
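In this qHTS, HT-1080 cells depleted of IDH1 are exposed for 48 h at 37 °C to compound titrations. Toxicity is scored from CellTiter-Glo luminescence, with DMSO as full viability and medium alone as none.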
DT40 TDP1 CPT = growth inhibition of DT40 Tdp1-/-;hTDP1 cells with camptothecin (screen for TDP1 inhibitors); AID 686979; actives 12% (n = 420,000); chicken DT40 Tdp1-/-;hTDP1 cells + 20 nM CPT, ATP luminescence, 48 h; Potency, µM (highest dose often 46.2 µM), for inactives: top-dose activity change, negative = growth inhibition, usual class: inhibitors; further: potency means the concentration at half of the fitted maximal effect; nearly all actives have a fitted effect of over 55% in size
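Chicken DT40 Tdp1-/- cells complemented with human TDP1, 400 cells/well, exposed to compounds plus 20 nM camptothecin for at least 48 h at 37 C; viability read as ATP content by CellTiter-Glo luminescence.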
HT1080NT lethal = kills 2HG-producing HT-1080-NT fibrosarcoma cells. HT-1080-NT fibrosarcoma viability, CellTiter-Glo ATP luminescence, 48 h. Potency, µM (series often up to 46.1 µM), without a hit: at the highest dose activity, negative = less viability, hits mostly cytotoxic. actives 1.6% (n = 360,000). AID 686970;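 further: NT is the 2HG producing partner of a matched IDH1 knockdown line; potency means the concentration at half of the fitted maximal effect; 0% = DMSO-treated cells and -100% = media-only wells without cells; nearly all actives have a fitted effect of over 55% in size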
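A 48-hour cytotoxicity screen used HT-1080-NT cells plated 2 hours before compound delivery. ATP-based CellTiter-Glo luminescence measured viability, normalized to DMSO and no-cell controls.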
DT40 TDP1 no CPT = qHTS for Inhibitors of human tyrosyl-DNA phosphodiesterase 1 (TDP1): qHTS in cells in absence of CPT. DT40 Tdp1-/- hTDP1 cells, no CPT, ATP luminescence, 48 h. Potency, µM (top dose mostly 46.2 µM), inactives show top-dose activity change, negative = growth inhibition, usual class: inhibitors. AID 686978, 2013. actives 15% (n = 420,000); further: potency means the concentration at half of the fitted maximal effect; nearly all actives have a fitted effect of over 55% in size
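DT40 Tdp1-/-;hTDP1 cells, no CPT (DMSO vehicle only), 400 cells/well; compounds pin-transferred; ≥48 hr, 37 °C; CellTiter-Glo 30 min RT dark, luminescence read.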
ELG1 repair inh = ELG1-dependent DNA repair inhibition | HEK293T ELG1-luciferase reporter, luminescence, 16 h; DNA damage induced by 5-fluorouridine | actives 2.3% (n = 330,000) | AID 504467 | Potency, µM (titrated, usually from 46.1 µM), without a hit: at the top dose activity change, negative = inhibition, usual class: inhibitors; further: potency means the concentration at half of the fitted maximal effect; nearly all actives have a fitted effect of over 55% in size
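Reporter activity after DNA damage by 5-fluorouridine is monitored. Compound-treated cells incubate 16 hr at 37 °C, then ONE-Glo is added for 30 min before luminescence reading.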
IL-1B inflam inh = blocks inflammasome-driven IL-1 beta release; THP-1 LPS/ATP IL-1B secretion, AlphaLISA, 16 h; stronger effect = lower value; activity change, % at 57.5 µM; actives 4.7% (n = 360,000); in the data active means activity change below about -50%; inconclusive means mostly about -30% to -49%
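Secreted IL-1B measured by AlphaLISA bead assay after 16 h compound exposure of THP-1 cells; compounds (final up to 57.5 uM) added 1 h before LPS (250 ng/mL) and ATP (1.25 mM) stimulation; lower signal means less secretion.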
* = called active by the depositor; ? = inconclusive; nt = not tested or not shown; ! = not active in a repeat; [ ] = another dose, or the depositor's remark. Unless noted, the call rests on the fitted dose curve; in most records, active means well fitted curve in the direction sought with a large enough effect; inconclusive means small, poorly fitted or top-dose-only effect, or another doubt; inactive means no such curve, though single readings can be large; an effect the other way counts as inactive or inconclusive. Unless noted, on the % scale 0 is the no-effect control and ±100 the full control effect.

SMILES | HT1080 IDH1KD tx | DT40 TDP1 CPT | HT1080NT lethal | DT40 TDP1 no CPT | ELG1 repair inh | IL-1B inflam inh
O=S(=O)(O)c1nc2ccccc2n1Cc1cccc2ccccc12 | nt | nt | nt | nt | 0.0% | nt
Cc1ccccc1Cn1c(=O)n(CCCCC(=O)NCc2ccc3c(c2)OCO3)c(=O)c2ccccc21 | nt | 23.1µM* | nt | ? | nt | nt
CN(C)CCCN(C(=O)c1ccco1)c1nc2c(F)cccc2s1 | ? | ? | -29.7% | ? | ? | -14.8
CC(CCc1ccccn1)C(=O)c1ccccc1 (stereo not drawn) | 12.9% | 7.8% | -0.6% | 4.4% | nt | -19.6
COc1ccc(C)cc1S(=O)(=O)N(CC(=O)Nc1cccc([N+](=O)[O-])c1)c1ccc(C)c(C)c1 | -1.5% | 16.4µM* | -2.2% | ? | -13.7% | -3.1
O=C(c1ccccc1)N1CCN(C(=O)c2nn3c(C(F)(F)F)cc(-c4ccco4)nc3c2Br)CC1 | -2.7% | ? | 13.1% | ? | ? | -65.2*
Cc1ccc(NC(=O)COC(=O)CCn2c(C)csc2=O)c([N+](=O)[O-])c1 | 16.8% | 7.2% | 10.6% | -0.7% | 6.2% | -10.6
CCOC(=O)CSc1[nH]c2cc(OC)ccc2c1[N+](=O)[O-] | 4.9% | -18.8% | 17.5% | -26.8% | 2.2% | 11.6
Cc1ccc(-c2nn(-c3ccccc3)cc2/C=C2\SC(=S)N(CC(=O)O)C2=O)cc1 | -4.7% | ? | -7.1% | ? | 12.1% | -0.3
CCn1c(SCC(=O)c2ccc(O)c(O)c2)nnc1-c1ccc(C)cc1 | -13.8% | 23.1µM* | -11.6% | ? | -7.1% | 49.5
CC(C)(C)c1ccc(C(=O)Nc2ccc(C(=O)N3CCCC3)cc2)cc1 | -21.0% | 20.6µM* | -4.4% | 23.1µM* | -6.7% | -1.8
COc1cc(C(C)=O)ccc1OCC(O)CNCC(O)c1ccccc1 (stereo not drawn) | 8.2% | ? | 9.1% | -17.6% | ? | ?
CN(C(=O)COC(=O)c1cccc(S(=O)(=O)N2CCCCCC2)c1)c1ccccc1 | 0.0% | 0.8% | -1.0% | -29.1% | nt | 14.5
O=C(Cn1cc(C(F)(F)F)ccc1=O)N/N=C/c1ccc(Cl)cc1 | -15.5% | -12.4% | -3.8% | -24.7% | -2.7% | 8.3
COC(=O)[C@@]1(Cc2ccc(F)cc2)[C@H]2c3cc(C(=O)N(C)C)n(Cc4ccc(S(C)(=O)=O)cc4)c3C[C@H]2CN1C(=O)c1ccccc1 | -16.2% | 20.6µM* | -12.0% | ? | nt | 0.0
CSc1cccc(NC(=O)CNC(=O)c2ccc3c(c2)OCO3)c1 | 6.0% | -22.9% | 4.6% | -7.3% | 14.2% | 8.0
NS(=O)(=O)c1ccc(CCNC(=O)c2nc(SCc3ccccc3F)ncc2Cl)cc1 | nt | 4.9% | nt | ? | nt | nt
Cc1c(C(=O)N2CCCC(c3ccccc3)C2)sc2ncnc(NCCc3ccccn3)c12 (stereo not drawn) | nt | 16.1%[9.04 µM] | nt | -13.8% | nt | nt
S=C(NCCCc1cnc[nH]1)NCCCN(Cc1ccc(Cl)cc1)c1ncc(Br)cn1 | nt | 12.6µM* | nt | 7.94µM* | nt | nt
COc1ccc(OC)c(/C=C/c2ccc3ccccc3[n+]2C)c1 | nt | 2µM* | nt | 2µM* | nt | nt
CC(=O)C(C(C)=O)c1c(Cl)c(O)c(O)c2c(C(=O)c3ccccc3)coc12 | 11.6µM* | 4.61µM* | ? | 3.66µM* | ? | -16.4
CCOc1ccc(NC(=O)CSc2nc(C)c(C(=O)Nc3ccccc3)c(-c3ccc(Cl)cc3)c2C#N)cc1 | nt | -11.3% | nt | -11.2% | nt | nt
CCC(=O)Nc1ccc(/C=C(\C(C)=O)C(=O)c2ccccc2)cc1 | 16.4µM* | ? | 18.4µM* | 23.1µM* | ? | -98.3*
Cc1cc(C(=O)NNc2ccc(C)c(C)c2)no1 | 23.1µM* | 3.1% | ? | -11.6% | 8.2µM* | 29.5
COc1ccc2c(c1)c(=O)oc1c(C)c(OC(C)C(=O)N[C@@H](Cc3c[nH]c4ccc(O)cc34)C(=O)O)ccc12 (stereo partly drawn) | 0.1% | -1.4% | -0.5% | -2.7% | -4.0% | 12.2
SMILES | HT1080 IDH1KD tx | DT40 TDP1 CPT | HT1080NT lethal | DT40 TDP1 no CPT | ELG1 repair inh | IL-1B inflam inh
O=C(Cn1ncc2c1-c1ccccc1OC2)N1CCN(Cc2ccccc2)CC1 | -3.1% | ? | -4.2% | ? | ? | -6.0
O=C(NCc1cccc(Cl)c1)NCc1noc2ccccc12 | nt | ? | nt | 16.4µM* | nt | nt
CS(=O)(=O)N(CC(=O)Nc1ccc(C(N)=O)cc1)C1CCCCC1 | 0.8% | -6.4% | -5.4% | -22.7% | 0.8% | ?
COc1ccc(CN(C(=O)Cc2cccs2)C(C(=O)NC2CCCC2)c2ccncc2)cc1 (stereo not drawn) | -24.2% | ? | 0.6% | ? | 0.0% | -3.5
CSc1cccc(NC(=S)NC(=O)c2cccnc2)c1 | 1.1% | -25.8% | 6.6% | -18.7% | 1.0% | 13.0
CCCCN(C)CCNC(=O)C1CCN(c2nc3ccc(CC)cc3s2)CC1 | nt | 20.6µM* | nt | 23.1µM* | nt | nt
CCN(C(=O)c1cc(Cl)ccc1OC)c1ccccc1C | 3.9% | ? | -3.3% | 20.6µM* | -14.2% | 28.8
O=C(CCCN1C(=O)/C(=C/c2cccc(Br)c2)SC1=S)Nc1ccccn1 | 7.3% | ? | -0.5% | ? | ? | ?
CCOC(=O)c1ccc(NC(=O)CC2C(=O)N(c3ccc(C)cc3)C(=O)N2C2CCCC2)cc1 (stereo not drawn) | nt | ? | nt | 20.6µM* | nt | nt
CCN(C(=O)CN1C(=O)/C(=C/c2ccccc2F)SC1=S)C1CCS(=O)(=O)C1 (stereo not drawn) | 11.2% | ? | 0.5% | ? | -23.1% | 16.8
OCCNc1nc2nonc2nc1NCCO | 3.1% | -3.6% | 1.5% | 2.8% | 0.6% | 1.0
COc1ccc2cc(C)c3nnc(SCC(=O)Nc4nc(-c5ccccc5)cs4)n3c2c1 | -4.6% | ? | -10.0% | 4.61µM* | -15.2% | 34.9
